Source: PubChem (The Scripps Research Institute Molecular Screening Center)
MITF inh: MITF inhibitors, primary screen, biochemical, AlphaScreen, human. Microphthalmia-associated transcription factor (Homo sapiens), O75030. AlphaScreen MITF homodimerization, bead proximity signal. inhibition, % at 2.6 µM. hit rate 0.91% among 650,000. AID 1259374, 2018; in the data active means inhibition above about 50%;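 further: 0% = vehicle wells with protein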
FBW7 act: FBW7 E3 ligase activators, primary screen, biochemical, AlphaScreen, human | F-box/WD repeat-containing protein 7 (Homo sapiens), Q969H0 | AlphaScreen FBW7–phospho-cyclin E peptide binding, activator screen | normalized activity (activation), % at 26.1 µM | hit rate 0.13% among 650,000 | AID 1259310, 2017; in the data active means normalized activity above about 1.9%;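 further: purified mutant Fbw7 with reduced substrate affinity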
Target sequence (Q969H0 whole entry, looked up): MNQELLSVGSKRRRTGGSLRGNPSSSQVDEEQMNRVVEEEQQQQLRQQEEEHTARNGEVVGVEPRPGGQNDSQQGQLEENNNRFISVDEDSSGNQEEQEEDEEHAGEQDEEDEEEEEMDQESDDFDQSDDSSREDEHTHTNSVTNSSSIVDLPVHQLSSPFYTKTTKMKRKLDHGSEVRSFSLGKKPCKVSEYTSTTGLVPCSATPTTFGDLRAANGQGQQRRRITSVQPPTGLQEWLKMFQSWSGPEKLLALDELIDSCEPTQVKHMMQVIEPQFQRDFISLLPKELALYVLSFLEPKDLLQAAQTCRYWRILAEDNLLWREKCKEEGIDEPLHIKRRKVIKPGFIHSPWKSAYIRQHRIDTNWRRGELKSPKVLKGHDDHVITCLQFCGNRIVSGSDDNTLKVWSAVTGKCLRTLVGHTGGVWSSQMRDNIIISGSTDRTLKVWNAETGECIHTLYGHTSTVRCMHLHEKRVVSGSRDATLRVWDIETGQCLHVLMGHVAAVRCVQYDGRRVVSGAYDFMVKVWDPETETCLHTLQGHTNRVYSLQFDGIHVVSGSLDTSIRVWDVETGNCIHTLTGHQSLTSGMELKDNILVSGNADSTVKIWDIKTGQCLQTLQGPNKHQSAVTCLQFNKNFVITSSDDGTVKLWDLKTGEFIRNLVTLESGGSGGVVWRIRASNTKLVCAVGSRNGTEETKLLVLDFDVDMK
TEAD-YAP block: TEAD-YAP interaction inhibition, primary screen, TEAD-YAP interaction inhibitor project, luminescence, HEK-TIYL cells. TEAD-Gal4/YAP UAS-luciferase luminescence. inhibition, % at 9.12 µM. hit rate 1.4% among 640,000. AID 1259422, 2018; in the data active means inhibition above about 32%;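 further: 0% = median of test compound wells and 100% = reference inhibitor wells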
GPR151 ag: activators of human GPR151, primary screen, cell-based, PathHunter beta-arrestin, luminescence | hit rate 1% among 650,000 | AID 1508602, 2020 | activation, % at 11.2 µM | PathHunter beta-arrestin GPR151 cells | G-protein coupled receptor 151 (Homo sapiens), Q8TDV0; in the data active means activation above about 4.9%;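 further: 0% = median of compound wells and 100% = cells with positive control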
* = called active by the depositor; nt = no result shown. In the library only some 3.4% were active in any assay of this set; here they are far more common.

SMILES	MITF inh	FBW7 act	TEAD-YAP block	GPR151 ag
Nn1c(SCC(=O)c2ccc(O)cc2O)nnc1-c1cc(Cl)ccc1Cl	-5.2	0.1	42.1*	1.8
COc1cc([N+](=O)[O-])ccc1N/C=C/C(=O)c1ccco1	15.0	-0.1	71.1*	0.1
COc1cccc(/C=N/N2C(=O)CSC2=S)c1O	76.6*	-1.6	-13.1	-0.1
N#CCCCN(N=Nc1cccc([N+](=O)[O-])c1)c1cccc([N+](=O)[O-])c1	5.0	0.1	13.4	-0.4
O=C(NCc1cccc(C(F)(F)F)c1)c1cnc(NC2CCN(Cc3ccccc3)CC2)s1	10.3	0.2	16.0	0.0
Cc1ccc(CNC(=O)CSc2nnc(N)s2)cc1	21.8	0.3	-5.7	-0.9
O=C(Nc1nonc1-c1ccccc1)C12CC3CC(CC(C3)C1)C2	-4.1	0.3	26.1	0.0
Cc1ccc2[nH]c(=O)c(CN(CCO)S(=O)(=O)c3cccc4nsnc34)cc2c1	11.2	0.0	48.1*	1.8
CCOc1ccccc1/C=C1\N=C(c2ccc(OC)cc2)OC1=O	8.0	0.0	-1.2	-0.4
CCOC(=O)C1=C(C)NC2=C(C(=O)CC(c3ccc(OC)c(OC)c3)C2)C1c1cccc([N+](=O)[O-])c1 (configuration not stated)	-0.8	0.1	4.8	-0.6
CC(C)(C)c1ccc(C(=O)NCCOc2ccccc2)cc1	1.6	0.2	35.7*	-1.6
CCC(=O)Nc1cc(CNC(=O)Cc2c[nH]c3ccccc23)cc(C(=O)OC)c1	5.6	0.2	0.7	0.2
CC(NCCN1CCNCC1)c1cc(C(C)(C)C)cc2c1CCC2(C)C (configuration not stated)	-16.8	0.6	64.0*	-0.8
Nc1cc2c3c(c1)C(c1ccccc1)CCN3CCC2c1ccccc1 (configuration not stated)	-2.6	6.3*	23.6	-0.3
c1ccc(CCNc2ncnc3ccccc23)cc1	3.2	0.2	24.2	-0.5
CCCC(=O)NC(c1ccc2c(c1)OCO2)c1cc([N+](=O)[O-])c2cccnc2c1O (configuration not stated)	44.1	-0.3	17.8	0.0
Cc1c(C(=O)OCC2CCCO2)[nH]c2c1C(=O)CC(c1ccco1)C2 (configuration not stated)	32.6	-0.2	51.7*	-0.2
C=CCc1cc(C)ccc1OCCN1CCCC1	11.3	-0.1	-2.2	2.3
COc1ccc(C2SCCN2S(=O)(=O)c2cccc(C)c2)cc1Br (configuration not stated)	-1.3	-0.1	-4.1	-1.5
CC1CCC(C(C)C)C(OC(=O)CN2C(=O)C3C4c5ccccc5C(c5ccccc54)C3C2=O)C1 (configuration not stated)	-0.1	0.0	19.2	-1.0
Oc1ccc(CNc2ccc(Cl)cn2)c2cccnc12	31.2	-0.7	54.1*	-1.1
CCS(=O)(=O)c1ncc(Cl)c(C(=O)Nc2ccccc2C(F)(F)F)n1	23.0	0.3	35.2*	-1.3
COc1ccc(C/C(C#N)=C/Nc2ccc(C)cc2)cc1	3.1	0.0	-64.8	-0.1
O=C(CCC(=O)N/N=C/c1ccc(O)cc1O)N/N=C\c1ccc(O)cc1O	25.5	-0.6	5.6	0.8
COc1cc(C2C3=C(CCCC3=O)N(c3ccccc3Cl)C(=N)/C2=C(/O)c2ccc(C)cc2)cc(OC)c1OC (configuration not stated)	-2.2	-0.1	-13.6	1.0
SMILES	MITF inh	FBW7 act	TEAD-YAP block	GPR151 ag
Cc1sc2nc(SCC#N)[nH]c(=O)c2c1C	0.6	0.6	46.2*	0.2
COc1ccc(-c2nc(Nc3cc(OC)c(OC)c(OC)c3)nc(OC)n2)cc1	-2.0	-0.1	45.3*	-0.8
CCN(CC)c1ccc(/C=N\NC(=O)c2ccc(O)cc2)c(O)c1	16.0	-0.1	-6.5	0.1
Cc1onc(-c2ccccc2Cl)c1-c1nc(-c2cccnc2)no1	3.5	0.0	58.0*	-1.8
O=C(Nc1cc2ccccc2oc1=O)c1ccccc1	13.9	0.2	53.6*	-8.0
COc1cc([N+](=O)[O-])ccc1N/C=C/C(=O)c1ccc(Cl)cc1	9.3	0.5	-16.7	0.1
O=C(O)CC1S/C(=N\N=C2CCCCC2)NC1=O (configuration not stated)	6.0	0.0	9.7	0.7
CCOC(=O)N1CCc2c(sc(NC(=O)c3ccccc3[N+](=O)[O-])c2C#N)C1	-10.3	-0.1	53.4*	1.0
COC(=O)c1nnn(CC(=O)Nc2ccc(Br)cc2)c1C(=O)OC	13.2	-0.1	0.9	-1.3
COc1cc(/C=C2/N=C(c3cccc(Cl)c3Cl)OC2=O)cc(OC)c1OC	-0.1	0.1	-2.1	0.0
CCCCN(CCCC)C(=O)Cc1cccs1	0.1	-0.1	44.3*	0.8
CCCNc1nccn2c(-c3cccc(NC(C)=O)c3)cnc12	-13.9	-0.9	69.3*	-1.3
O=C(Nc1ccc2nn(-c3ccccc3)nc2c1)c1ccccc1[N+](=O)[O-]	-15.3	-0.1	-46.8	1.2
O=C(Cn1c2c(c3ccccc31)CCC2)Nc1nccs1	3.8	-0.1	34.4*	-0.2
Cc1ccc(S(=O)(=O)Nc2ccccc2C(=O)Nc2ccc(-c3nc4ccc(C)cc4s3)cc2)cc1	5.0	1.1	-2.8	-0.7
O=C(CC1CCCC1)NCC1CCC2(CCN(C(=O)c3ccc(F)cc3)CC2)O1 (configuration not stated)	25.0	2.0*	12.2	1.2
COc1ccccc1CNS(=O)(=O)c1ccc(Cc2ccc(S(=O)(=O)NCc3ccccc3OC)cc2)cc1	17.8	0.6	28.6	0.7
Cc1ccc(C2=NN(S(C)(=O)=O)C(c3ccccc3F)C2)cc1 (configuration not stated)	-3.1	-0.1	-39.5	0.1
CC(=O)c1sc(=Nc2ccc(C)cc2)n(CCCN2CCOCC2)c1C	-5.3	-0.2	1.5	-0.6
O=C(N/N=C/c1cc(I)ccc1O)c1ccccc1O	-10.5	-0.3	67.0*	0.5
CCCCc1nc(SCc2cccnc2)c2c(=O)n(C)c(=O)n(C)c2n1	-10.5	-0.2	7.8	1.5
CCOC(=O)Nc1ccc(Cc2ccc(NC(=O)OCC)cc2)cc1	-4.0	-0.1	33.2*	1.3
COCc1c(C(=O)N/N=C/c2cc(Cl)ccc2O)nnn1-c1nonc1N	38.0	-0.1	60.9*	0.1
CCCNC(=O)C(=O)NCC1CCCN1S(=O)(=O)c1ccc(C)cc1 (configuration not stated)	3.1	0.0	9.6	2.5
